HCV inh = HCV inhibition; Huh7.5.1 HCVcc-Cre infection, luciferase reporter, 44 h; Potency, µM (series often up to 41.8 µM), without a hit: top-dose activity change, negative = inhibition, usual class: inhibitors; actives 3.4% (n = 340,000); AID 651820; also: potency is read from the fitted curve at half-maximal effect; % is scaled to controls: 0 for no effect and ±100 for the full control effect
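Seed cells (1,000/well) for 4 h; treat with compound and infect with HCVcc-Cre, moi about 0.5. Incubate 44 h, then detect luciferase activity.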
Shiga toxin inh = inhibitors of Shiga toxin in Vero cells. Vero cells, Shiga toxin protein synthesis inhibition reporter. inhibition, % at 38.7 µM. actives 9.2% (n = 290,000). AID 2315; in the data active = inhibition mostly above about 28%, no sharp cut-off; inactive = mostly below about 43%; also: 0% is about no effect
Pf growth 96h = P. falciparum growth inhibition at 96 hour, primary screen for plastid delayed-death inhibitors; P. falciparum luciferase reporter growth, 96 h; Potency, µM (top dose mostly 28.7 µM), for inactives: top-dose activity change, negative = inhibition, most hits filed as inhibitors; actives 6.9% (n = 320,000); also: potency is read from the fitted curve at half-maximal effect; % is scaled to controls: 0 for no effect and ±100 for the full control effect
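Erythrocytes infected with luciferase-expressing P. falciparum were dispensed at 2% hematocrit and 0.05% parasitemia (final), then incubated with compounds 96 hours at 37 C in 5% CO2. Luminescence after detection reagent addition reported growth.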
HCMV inh = blocks human cytomegalovirus replication; HFF cells, HCMV-luciferase reporter, 72 h; hits give low values; activity change, negative = inhibition, % at 57.5 µM; actives 4.5% (n = 410,000); in the data active = activity change below about -60%; inconclusive = no clear call, values can overlap the other calls; inactive = above about -39%; also: % is scaled to controls: 0 for no effect and ±100 for the full control effect
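Inhibition of viral replication was scored as loss of reporter luminescence in HFFs infected with HCMV-luciferase (MOI 1 PFU/cell) for 72 h; compounds tested at 2 doses, normalized to buffer and Salinomycin controls.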
Pf growth 48h = inhibits P. falciparum growth in the first generation, 48 h; Potency, µM (series often up to 28.7 µM), inactives show top-dose activity change, negative = inhibition, hits mostly inhibitors; P. falciparum luciferase growth in erythrocytes, 48 h; AID 504832; actives 5.9% (n = 310,000); also: potency is read from the fitted curve at half-maximal effect; % is scaled to controls: 0 for no effect and ±100 for the full control effect
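Luciferase-expressing parasites in RBCs, 2% Hct / 0.1% parasitemia final; RPMI 1640 + 0.5% Albumax; 37 C, 5% CO2, one generation; luminescence read-out, lower signal = inhibition.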
Cycloheximide cs = counter-screen hit for Shiga toxin inhibitors, cycloheximide; max response, %; cell reporter, cycloheximide protein synthesis inhibition counterscreen; AID 2314; actives 12% (n = 300,000); in the data active = max response mostly above about 13%, no sharp cut-off; inactive = mostly below about 14%; also: read at 38.3 µM for the half of the compounds with a filed dose; 0% is about no effect
The depositor's hits bear a star; ? = inconclusive; / = no result shown; + = active, no number. Most compounds without a hit are left out; they make up all but 21% or so of the library. Unless noted, calls follow the shape of the dose curve; as a rule, active = well fitted inhibition curve with a large enough effect; inconclusive = small, poorly fitted or top-dose-only effect, or another doubt; inactive = no such curve, though single readings can be large or run the other way.

SMILES | HCV inh | Shiga toxin inh | Pf growth 96h | HCMV inh | Pf growth 48h | Cycloheximide cs
O=C(Nc1ccccc1)Nc1ccccc1C(=O)NCCCN1CCOCC1 | 14% | -4 | 25% | 10 | ? | -1
O=[N+]([O-])c1cccc(-c2noc3ccccc23)c1 | / | / | / | 2 | / | /
O=C1N=c2ccccc2=C1c1sc(=S)n(-c2ccc(O)cc2)c1O | ? | -9 | ? | 49 | -1% | -1
COc1ccc(N(CC(=O)N/N=C/c2ccc3c(c2)OCO3)S(=O)(=O)c2ccc(NC(C)=O)cc2)cc1 | ? | -5 | ? | -29 | 13µM* | -1
Cc1ccc(CNc2nc(C)cs2)cc1 | -2% | 75* | 41% | 61 | 160% | 40*
Cc1c(Cl)cccc1NC(=O)c1ccc2nc(C(C)C)oc2c1 | / | / | / | 17 | / | /
O=C(c1ccco1)N1CCN(Cc2nnnn2CC2CCCO2)CC1 (centres undefined) | 4% | -16 | -18% | 15 | 14% | -4
CN1CCN(c2nc(-c3cccnc3)nc3ccccc23)CC1 | -24% | -8 | -20% | 9 | ? | 1
CCOc1ccc2c(c1)c(=O)c(C(=O)c1ccccc1)cn2Cc1ccccc1 | / | / | / | 2 | / | /
N#CC1CC(c2ccccc2)=NN1c1ccccc1[N+](=O)[O-] (centres undefined) | ? | 113* | 0% | -64* | 87% | 48*
COc1ccc(NC(=O)NCCCCc2ccccc2)cc1 | -11% | 50 | 44% | -37 | ? | 22*
COc1ccc(C)cc1S(=O)(=O)N(CC(=O)Nc1cccc([N+](=O)[O-])c1)c1cc(C)cc(C)c1 | 11% | -11 | ? | -14 | ? | 5
CCN(CC)C(=O)Cn1c(=O)n(Cc2ccc(C(=O)NCc3ccccc3Cl)cc2)c(=O)c2ccccc21 | / | / | / | 3 | / | /
CCOC(=O)c1c(NC(C)=O)sc2c1CCC(C=NCCCN(CC)CC)=C2Sc1ccccc1 | 7.9µM* | / | / | / | / | /
COc1ccc(-c2nn(-c3ccccc3)cc2/C=N/NC(=O)c2cccc(S(=O)(=O)Nc3ccccc3OC)c2)cc1 | 5% | -6 | 2.3µM* | 13 | 3.3µM* | 17
Cc1cc(C)c(C2=NOC(O)(C(F)(F)F)C2)c(=O)[nH]1 (centres undefined) | -3% | 3 | / | -38 | 12% | -7
COc1ccc(C2c3[nH]c4ccccc4c3CCN2C(=O)c2ccc(=O)n(C)n2)c(F)c1 (centres undefined) | -1% | 34 | -3% | 123 | ? | 26*
CCOC(=O)c1sc(=S)n(-c2ccc(C)cc2)c1SC | -13% | 15 | 0.47µM* | ? | 1.2µM* | 6
C[C@@]12C(=O)N(Cc3ccc(Cl)cc3)CC(=O)N1[C@H]1c3ccccc3OC[C@@H]1[C@@H]2c1ccccc1 | ? | / | ? | 14 | ? | /
N#CCCN(Cc1cccs1)C(=O)c1ccc(Cl)cc1 | 6% | -3 | -15% | -2 | -31% | -3
CCC(=O)NCCc1nc2cc(NC(=O)c3ccccc3OC)ccc2n1C | 18% | 25 | / | 33 | 47% | 43*
CCCC(=O)NNC(=O)c1ccoc1C | 28% | 7 | 10% | -10 | 5% | -2
CCC(=O)Nc1ccc(-c2nnc(-c3ccccc3)o2)cc1 | -20% | 61 | 51% | 114 | 262% | 18*
COC(=O)CNC(=O)c1ccc(C)s1 | -21% | -10 | 18% | -102* | / | -11
Cc1ccc(-c2nc(CCNC(=O)C(=O)Nc3ccc(C)c(Cl)c3)cs2)cc1 | / | / | / | -12 | / | /
SMILES | HCV inh | Shiga toxin inh | Pf growth 96h | HCMV inh | Pf growth 48h | Cycloheximide cs
O=C(C1CCN(S(=O)(=O)c2cccs2)CC1)N1CCN(c2ccccc2O)CC1 | -20% | / | 7.4µM* | 10 | ? | /
CC1CC(C)CN(S(=O)(=O)c2ccc(C(=O)Nc3sccc3C(N)=O)cc2)C1 (centres undefined) | ? | -2 | ? | 12 | ? | -1
Cc1noc(C)c1NC(=O)N(C)C[C@H]1Oc2ccc(NC(=O)C3CC3)cc2C(=O)N([C@H](C)CO)C[C@@H]1C | 15% | / | / | 66 | / | /
CC1=C(C(=O)N2CCCCC2)C(c2ccc(Cl)cc2)n2c(nc3ccccc32)N1 (centres undefined) | / | / | / | -2 | / | /
NC(=O)C1CCC(NC(=O)OCc2ccccc2)CC1 (centres undefined) | 8% | 18 | 6.6µM* | 38 | 34% | -1
CCOC(=O)c1c(C)n(-c2ccc(C)cc2)c2ccc(O)c(CN(C)C)c12 | -7% | -6 | 32% | -88* | 10µM* | -6
OC(C[n+]1ccccc1)c1ccccc1 (centres undefined) | 2% | -4 | 0.66µM* | 30 | ? | -1
CCN(CC)S(=O)(=O)c1ccc2oc(C(=O)NCC3COc4ccccc4O3)c(C)c2c1 (centres undefined) | 10µM* | 5 | ? | -36 | 10µM* | 5
O=C(CCc1nnc(-c2ccccc2)o1)NC1CCCCC1 | 4% | 64* | 5% | 0 | 43% | 44*
COc1cc(C(=O)NC(C)c2ccc(S(N)(=O)=O)cc2)ccc1OCC(=O)N1CCOCC1 (centres undefined) | / | -3 | 5% | 5 | 59% | -2
COc1ccc(/C=N/NC(=O)c2cccc(Br)c2)cc1CN1CCOCC1 | 12% | 18 | 20% | 28 | -11% | 19*
N#Cc1ccc(OCC(=O)N/N=C2\CCc3ccccc32)cc1 | 6% | 5 | ? | 28 | / | 6
COc1ccc(-n2c(C)cc(/C=C/c3nc(O)c([N+](=O)[O-])c(=O)[nH]3)c2C)cc1 | 7% | 4 | -24% | -61* | -28% | 3
CC1CC(=O)N(c2ccc(C(C)C)cc2)C(=O)C1 | 7% | 3 | 27% | 1 | -26% | -1
CCc1ccc(-c2csc(NC(=O)C3CC(=O)N(c4ccc5c(c4)OCCO5)C3)n2)cc1 (centres undefined) | 11µM* | + | ? | -84* | 36% | 14*
c1ccc(-c2csc(N3CCOCC3)n2)cc1 | -25% | 111* | / | 49 | 71% | 30*
Cc1ccccc1C(=O)NC(CC(C)C)C(=O)OCc1cc(=O)n2cc(Br)ccc2n1 (centres undefined) | 3% | 36* | 94% | 22 | 139% | 28*
CC(OC(=O)c1ccc2c(c1)OCCO2)C(=O)NC1CCCCC1C (centres undefined) | -5% | / | -1% | -19 | -24% | /
Brc1ccccc1-c1nnc(SCc2nc3ccccc3s2)o1 | ? | 101* | 278% | 129 | 250% | 53*
C=CCc1ccccc1OCC(O)CNC (centres undefined) | 23% | 22 | 1.2µM* | 2 | / | -3
COc1ccccc1NC(=O)Cn1c(=O)n(Cc2ccccc2)c(=O)c2c1c1cc(C)ccc1n2C | / | / | / | 25 | / | /
COCCOC(=O)/C(C#N)=C/c1cn(Cc2ccccc2)nc1-c1cccnc1 | -14% | 17 | 19% | -35 | 3% | -3

From PubChem BioAssay
